# In the library only some 3.3% were active in any assay of this set; here they are far more common.
# AmpC no deterg: blocks E. coli AmpC beta-lactamase in detergent-free assay; P00811; AmpC nitrocefin hydrolysis, absorbance 480 nm, 0.0001% Triton; Potency, µM (highest dose often 57.1 µM), without a hit: at the highest dose activity change, negative = inhibition, hits mostly inhibitors; 0.52% of 330,000 active; AID 485341;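 note: plate controls were no compound for no effect and no enzyme for full effect; nearly all actives have a fitted effect of over 20% in size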
# Target sequence (P00811 whole entry, looked up): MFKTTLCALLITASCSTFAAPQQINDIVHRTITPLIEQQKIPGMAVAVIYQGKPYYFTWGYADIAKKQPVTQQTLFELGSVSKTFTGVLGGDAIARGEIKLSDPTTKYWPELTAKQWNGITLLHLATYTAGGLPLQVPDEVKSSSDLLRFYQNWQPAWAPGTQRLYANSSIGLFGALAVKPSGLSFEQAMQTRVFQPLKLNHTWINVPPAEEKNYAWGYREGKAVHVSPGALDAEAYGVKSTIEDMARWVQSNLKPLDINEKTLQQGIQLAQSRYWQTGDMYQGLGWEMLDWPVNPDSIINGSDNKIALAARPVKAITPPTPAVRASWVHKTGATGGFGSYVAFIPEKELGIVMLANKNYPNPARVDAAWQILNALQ
#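 AmpC (5.3 nM in the dispensed reagent) in 20 mM phosphate pH 7.0 with 0.01% (detergent screen) or 0.0001% Triton X-100 was preincubated with compounds for 15 min at room temperature. Nitrocefin was then added from an 800 uM solution, and hydrolysis was followed at 480 nm.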
# Sm TGR inh: blocks Schistosoma mansoni thioredoxin glutathione reductase | 3% of 360,000 active | AID 485364 | purified TGR, DTNB reduction, TNB absorbance 405 nm | Potency, µM (titrated, usually from 114 µM), without a hit: top-dose activity change, negative = inhibition, hits mostly inhibitors; note: nearly all actives have a fitted effect of over 60% in size
#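 First, TGR (20 nM dispensed) and NADPH were mixed with compound. Second, a 15 min room-temperature incubation followed. Third, further NADPH and then DTNB were added to start the reaction. Finally, TNB absorbance was monitored kinetically.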
# AmpC inh detg: blocks E. coli AmpC beta-lactamase in detergent assay. AmpC hydrolysis of nitrocefin, absorbance 480 nm, 0.01% Triton. 0.041% of 370,000 active. AID 485294. Potency, µM (doses to about 114 µM), for the others: at the top dose activity change, negative = inhibition, actives largely listed as inhibitors. P00811;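 note: 0% = no-compound wells and -100% = no-enzyme wells; nearly all actives have a fitted effect of over 25% in size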
#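 20 mM phosphate pH 7.0 + 0.01% (detergent screen) or 0.0001% Triton X-100; 5.3 nM AmpC reagent; cpd preinc 15 min RT; nitrocefin (800 uM stock) to start; A480 q20 s × 4 min; Activity was normalised to no-enzyme and no-compound control wells.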
# The depositor's hits bear a star; ? = inconclusive; . = no result given. Calls come from the whole dose curve; as a rule, active = well fitted curve in the direction sought with a large enough effect; inconclusive = small, poorly fitted or top-dose-only effect, or another doubt; inactive = no such curve, though single readings can be large; an effect the other way counts as inactive or inconclusive. Unless noted, % is set by controls: 0 for no effect and ±100 for the full control effect; potency is the fitted concentration of half-maximal effect.
SMILES,AmpC no deterg,Sm TGR inh,AmpC inh detg
Cc1cccc2nc(CSc3ccc(Cl)cc3)cn12,-11.7%,0.3%,3.1%
Cc1cc(C)n2cc(CSCc3ccco3)nc2n1,-0.2%,39.8µM*,0.8%
Cc1ccc(CSc2nc3cccnc3n2Cc2nc(-c3ccccc3F)oc2C)cc1,.,-0.2%,16.2%
C=CCn1c(SCc2ccccc2)nc2scc(-c3ccc(C)o3)c2c1=O,-1.0%,?,-0.6%
COc1ccc(C(=O)N2CCCN(C)CC2)cc1S(=O)(=O)N1CCCc2ccccc21,3.1%,-16.3%,?
N#Cc1ccccc1NCc1ccccc1,-22.0%,-2.0%,?
Nc1c2c(nc3sc4c(c13)CCCC4)CCCCC2,3.98µM*,-14.0%,-0.9%
O=C(O)c1ccc(OCc2ccc(C(=O)O)o2)cc1,-6.3%,-10.0%,-3.2%
CCCn1nnc(NC(=S)NC(=O)C(C)(C)C)n1,-12.8%,-24.2%,?
COc1ccc(C2=NN(C(=O)CCC(=O)O)C(c3ccc(OC)c(OC)c3)C2)cc1 (stereo not drawn),0.6%,22.4µM*,3.9%
CCN(Cc1ccccc1)C(=O)CN1C(=O)COc2ccc(S(=O)(=O)N3CCOCC3)cc21,.,3.7%,16.7%
COc1cc(OC)c(Nc2nc3ccccc3nc2-n2nc(C)cc2C)cc1Cl,.,0.5%,-1.1%
Nc1ccc(Br)c2c1C(=O)c1ccccc1C2=O,-44.5%,12.6µM*,-1.1%
Cc1ccc(NC(=O)c2ccc(-n3cncn3)c([N+](=O)[O-])c2)cc1,-10.8%,-3.2%,-7.8%
O=C(NNC1CC(=O)N(c2ccc(F)cc2)C1=O)c1cccnc1 (stereo not drawn),-16.1%,7.94µM*,3.5%
N=C1/C(=C\c2coc3ccc(O)cc3c2=O)C(=O)N=C2SC=CN12,-54.2%,28.2µM*,-7.0%
C=CCN1C(C(=O)c2ccccc2)=C(OC(=O)COc2ccccc2)c2ccccc2S1(=O)=O,-22.4%,11.2µM*,-2.6%
CCC(=O)Nc1ccc2nc(SCc3ccccc3)sc2c1,.,3.2%,1.2%
Cc1ccc(-c2c3c(=O)n(C)c(=O)n(C)c3cn2Cc2ccccc2)cc1,-1.1%,44.7µM*,3.1%
COc1ccccc1-c1cc(C(F)(F)F)nc(S(=O)(=O)CCCC(=O)N2CCCCC2C)n1 (stereo not drawn),110.2%,22.4µM*,-3.0%
COc1ccc(N2C(=O)C(Cl)=C(Nc3ccccc3OC)C2=O)cc1,-8.4%,-0.9%,-14.0%
CCOc1ccccc1NC(=O)Nc1cccc(S(N)(=O)=O)c1,-19.4%,-1.4%,8.1%
C/C(=N\NS(=O)(=O)c1ccccc1)c1ccccc1,-20.6%,-7.0%,0.3%
O=c1[nH]c2cc([N+](=O)[O-])c(NCCO)c([N+](=O)[O-])c2[nH]1,-9.6%,4.4%,8.4%
COc1cc(C(=O)N2CCN(c3ccc(Nc4ccccc4)nn3)CC2)cc(OC)c1OC,.,1.8%,2.0%
SMILES,AmpC no deterg,Sm TGR inh,AmpC inh detg
COC(=O)c1ccc(C2C(C(=O)c3cc4ccccc4o3)=C(O)C(=O)N2CCCN(C)C)cc1 (stereo not drawn),-1.6%,11.2µM*,-14.6%
Cc1cc(C)cc(NC(=O)Cn2cc(S(=O)(=O)NC(C)(C)C)c(S(=O)(=O)NC(C)(C)C)c2)c1,.,-2.2%,16.2%
O=C(NCCc1ccccc1)c1ccc2c(c1)N(Cc1ccccc1)C(=O)c1ccccc1S2=O (stereo not drawn),.,2.6%,-0.5%
COc1ccc2cc(CCNS(=O)(=O)c3ccc(C)cc3)c(=O)[nH]c2c1,.,14.0%,10.3%
Cc1cccc(-n2cnc3c(c2=O)c2nc4ccccc4nc2n3Cc2ccco2)c1,-0.4%,2.82µM*,?
Cc1cccc(NC(=O)Cn2c(=O)n(CCCS(=O)(=O)C3CCCCC3)c(=O)c3ccccc32)c1,.,-3.8%,-6.4%
CCOC(=O)c1cnn(-c2ccc(C(=O)Nc3ccc(C(C)=O)cc3)cc2)c1N,.,6.7%,6.0%
CS(=O)(=O)N1N=C(c2ccco2)CC1c1ccccc1Cl (stereo not drawn),-15.3%,39.8µM*,0.5%
CC(C)(C)NC(=O)C(c1ccncc1)N(Cc1ccco1)C(=O)c1ccc(-c2ccccc2)[nH]1 (stereo not drawn),-12.0%,10µM*,-4.4%
O=C(Nc1ccc(F)cc1F)C1CCN(S(=O)(=O)c2ccc3[nH]c(=O)ccc3c2)CC1,.,4.6%,5.0%
CNc1ncnc2ccc(-c3c(C)noc3C)cc12,-11.7%,-15.4%,-2.2%
Cc1ccc(NC(=O)C2CCCN2S(=O)(=O)c2cccc3cccnc23)cc1C (stereo not drawn),.,3.6%,1.6%
CCc1cccc(NC(=O)c2nc(-c3ccncc3)no2)c1,.,-8.4%,-3.9%
Cc1ccc(C(=O)c2c3ccc([N+](=O)[O-])cc3[n+]([O-])n2CCCN)cc1,25.8%,35.5µM*,-2.1%
CC1(C)Cc2c(C#N)c(N3CCN(C(=O)c4ccccc4Cl)CC3)nc(-c3ccco3)c2CS1,49.9%,3.55µM*,-8.0%
CC1=C(C(=O)Nc2ccc(Cl)cc2)C(c2cccs2)n2nc(SCc3cccc(C)c3)nc2N1 (stereo not drawn),.,16.2%,10.3%
CCc1ccccc1NC(=O)[C@@H](c1ccccc1)N1Cc2ccccc2C1=O,.,3.1%,-6.1%
Cc1cccc(NC(=O)C2CCC(CNS(=O)(=O)c3csc(C(N)=O)c3)CC2)c1C (stereo not drawn),.,4.7%,-1.8%
COc1cc(C2C3=C(CCCC3=O)Nc3c2c(C)nn3-c2cccc(C)c2)cc(OC)c1O (stereo not drawn),121.9%,39.8µM*,-10.6%
Cc1cccc(/C=C/C(=O)c2cc(Br)ccc(=O)c2O)c1,31.6µM*,2.2%,-8.1%
O=C1S/C(=C/c2ccc(N3CCOCC3)o2)C(=O)N1Cc1ccc(F)cc1,-11.7%,1µM*,-13.9%
COc1ccc(C2NC(=O)N(C)C3=C2C(=O)N(c2cccc(C(=O)O)c2)C3)cc1 (stereo not drawn),.,-1.6%,-5.7%
O=C(NC(=S)Nc1ccc(N2CCOCC2)cc1)c1cccc(Cl)c1Cl,-15.0%,-28.4%,-8.5%
CCCCOC(=O)c1ccc(NC(=O)CSc2nc3c(c(=O)[nH]2)CCC3)cc1,.,7.7%,23.9%
COc1ccc(S(=O)(=O)NCCc2ccco2)cc1OC,-1.2%,-31.4%,?
SMILES,AmpC no deterg,Sm TGR inh,AmpC inh detg
Cc1ccc(NC(=O)CCCn2c(=O)c3cccn3c3cccnc32)cc1C,.,2.4%,15.7%
C=CCn1c(O)c(CN2CCN(Cc3ccccc3)CC2)c(C)c(C#N)c1=O,-27.6%,44.7µM*,1.0%
COc1cc(-c2nc3cnccn3c2Nc2ccc(C(C)C)cc2)ccc1O,-20.9%,-8.6%,0.5%
Cc1ccc(N(Cc2ccco2)C(=O)c2cccc(S(=O)(=O)N(C)C)c2)cc1,30.8%,-28.3%,?
CC(C)Oc1ccc(CNC(=O)c2cc3ccccn3n2)cc1,.,5.4%,4.1%
COc1cccc(-c2cc(C(=O)Nc3ccc4c(c3)OCCO4)c3ccccc3n2)c1,-48.0%,-12.3%,-13.3%
CCOC(=O)c1cccc(NC(=O)Nc2ccc3c(c2)N(C)C(=O)c2ccccc2S3)c1,.,-35.3%,-2.4%
COc1ccc(N2C(=O)CC(NCC#N)C2=O)cc1 (stereo not drawn),-17.7%,14.1µM*,-3.2%
Cc1cc(NC(=O)CSc2nc(Cc3ccccc3)c(C)[nH]2)no1,-13.0%,35.5µM*,1.3%
Cc1ccc(S(=O)(=O)N2CCCC2C(=O)OCc2ccccc2)cc1 (stereo not drawn),-5.7%,6.4%,?

# Assay outcomes: PubChem, National Center for Advancing Translational Sciences (NCATS)
